Consider 17 compounds from PubChem BioAssay.

Test [1] concerns Plasmodium falciparum Sir2 (PF13_0152, Sir2A). Nature of the test: pfSir2 binders on small-molecule microarrays, primary screen, biochemical, small-molecule microarray, 635 nm fluorescence (AID 1098).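 Note: score merges spot fluorescence intensity with its signal-to-noise ratio.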 The settings on record: small-molecule microarray binding, fluorescence 635 nm; higher = more signal.
A short description of test [2]: small-molecule microarray binders of probe aDKK1, primary screen, biochemical, biotinylated probe, 635/667 nm fluorescence (AID 1099).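 Note: score merges 667nm spot fluorescence with signal to noise across triplicate slides; reference of the scale not given here.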 The settings on record: higher = more signal.
The nature of test [3]: small-molecule microarray binders of probe aCHRDL2, primary screen, biochemical, biotinylated probe, 635/667 nm fluorescence (AID 1100). The conditions noted are these: higher = more signal.
Test [4] is described as follows: splicing luciferase reporter signal modulators, primary screen, spliceosome inhibition project, cell-based, HEK293, splice +/- reporter (AID 1101).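 Note: HEK293 cells carrying a splicing-competent luciferase reporter gene; test concentration not given here.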 The settings on record: luminescence, 24 h, higher = more signal, called active from +8 up or from −8 down. For orientation: In a reporter assay the amount or activity of a reporter protein is the signal.
Test [5] concerns the target Fibroblast growth factor 10 (Homo sapiens) (UniProt O15520). Nature of the test: FGF10 binders on small-molecule microarrays, primary screen, biochemical, small-molecule microarray, 635 nm fluorescence (AID 1102). The settings on record: FGF10 binding, fluorescence 635 nm, higher = more signal.
The subject of test [6] is glycogen synthase kinase-3 (GSK3A per assay name; protocol says GSK3B). Kind of test: GSK3 binders on small-molecule microarrays, primary screen, biochemical, small-molecule microarray, 635 nm fluorescence, GSK3A (AID 1103). Note: the record names both GSK3A and GSK3B. The conditions noted are these: small-molecule microarray binding, fluorescence 635 nm; higher = more signal.
Test [7] deals with Epidermal growth factor receptor (Homo sapiens) (UniProt P00533). Kind of test: EGFR binders on small-molecule microarrays, primary screen, biochemical, small-molecule microarray, 635 nm fluorescence (AID 1104).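 Note: score merges 667 nm emission intensity with spot signal to noise over triplicate slides.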 The conditions noted are these: EGFR binding, higher = more signal.
Sequence of Epidermal growth factor receptor (Homo sapiens) (P00533 whole entry, looked up): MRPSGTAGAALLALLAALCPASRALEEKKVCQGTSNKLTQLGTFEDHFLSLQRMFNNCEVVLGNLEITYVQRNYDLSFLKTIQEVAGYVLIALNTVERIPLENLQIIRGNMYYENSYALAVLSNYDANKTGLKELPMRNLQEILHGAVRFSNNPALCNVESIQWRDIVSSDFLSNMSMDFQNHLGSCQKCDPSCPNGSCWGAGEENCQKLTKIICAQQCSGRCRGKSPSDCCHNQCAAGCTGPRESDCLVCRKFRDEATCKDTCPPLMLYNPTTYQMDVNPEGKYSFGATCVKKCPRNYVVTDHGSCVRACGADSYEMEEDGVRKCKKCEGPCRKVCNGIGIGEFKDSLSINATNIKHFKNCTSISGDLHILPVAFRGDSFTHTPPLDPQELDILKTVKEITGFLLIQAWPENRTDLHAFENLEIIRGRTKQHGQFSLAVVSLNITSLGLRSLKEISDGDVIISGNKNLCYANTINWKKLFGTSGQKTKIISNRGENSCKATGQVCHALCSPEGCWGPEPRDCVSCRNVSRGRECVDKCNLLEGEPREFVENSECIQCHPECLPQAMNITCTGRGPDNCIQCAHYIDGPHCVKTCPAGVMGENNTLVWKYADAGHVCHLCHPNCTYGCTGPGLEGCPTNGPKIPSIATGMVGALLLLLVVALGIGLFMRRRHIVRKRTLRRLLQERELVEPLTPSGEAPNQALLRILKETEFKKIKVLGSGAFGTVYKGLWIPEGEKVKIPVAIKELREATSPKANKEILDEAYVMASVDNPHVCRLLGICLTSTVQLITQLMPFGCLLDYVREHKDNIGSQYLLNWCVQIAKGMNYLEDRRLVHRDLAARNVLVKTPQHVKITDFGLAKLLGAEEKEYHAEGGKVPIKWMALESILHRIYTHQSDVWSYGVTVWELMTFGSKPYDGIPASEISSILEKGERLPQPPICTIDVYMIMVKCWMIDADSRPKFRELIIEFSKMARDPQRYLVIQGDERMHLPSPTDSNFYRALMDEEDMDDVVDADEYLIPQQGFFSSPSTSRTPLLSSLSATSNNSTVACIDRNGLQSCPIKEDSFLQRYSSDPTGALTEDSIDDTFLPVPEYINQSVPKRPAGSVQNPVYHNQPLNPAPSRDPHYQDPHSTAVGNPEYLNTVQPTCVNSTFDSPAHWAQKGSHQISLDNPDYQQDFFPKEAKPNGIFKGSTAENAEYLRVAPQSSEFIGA
Test [8] deals with Follistatin-related protein 3 (Homo sapiens) (UniProt O95633). Kind of test: FSTL3 binders on small-molecule microarrays, primary screen, biochemical, small-molecule microarray, 635 nm fluorescence (AID 1105).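 Note: score merges emission near 667 nm and signal to noise per printed spot across three slides.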 The settings on record: FSTL3 binding, higher = more signal.
Sequence of Follistatin-related protein 3 (Homo sapiens) (O95633 whole entry, looked up): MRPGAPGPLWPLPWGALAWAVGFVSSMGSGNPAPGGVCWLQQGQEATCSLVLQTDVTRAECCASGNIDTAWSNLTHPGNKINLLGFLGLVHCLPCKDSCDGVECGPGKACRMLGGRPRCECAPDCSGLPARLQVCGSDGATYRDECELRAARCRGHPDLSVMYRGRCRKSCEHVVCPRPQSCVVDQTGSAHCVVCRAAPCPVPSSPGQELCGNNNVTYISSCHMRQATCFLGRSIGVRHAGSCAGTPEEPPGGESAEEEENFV
In test [9] the target is Dickkopf-related protein 1 (Homo sapiens) (UniProt O94907). Kind of test: DKK1 binders on small-molecule microarrays, primary screen, biochemical, small-molecule microarray, 635 nm fluorescence scan (AID 1106).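 Note: score merges emission near 667 nm with signal to noise over three replicate slides.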 The conditions noted are these: DKK1 binding, higher = more signal.
Sequence of Dickkopf-related protein 1 (Homo sapiens) (O94907 whole entry, looked up): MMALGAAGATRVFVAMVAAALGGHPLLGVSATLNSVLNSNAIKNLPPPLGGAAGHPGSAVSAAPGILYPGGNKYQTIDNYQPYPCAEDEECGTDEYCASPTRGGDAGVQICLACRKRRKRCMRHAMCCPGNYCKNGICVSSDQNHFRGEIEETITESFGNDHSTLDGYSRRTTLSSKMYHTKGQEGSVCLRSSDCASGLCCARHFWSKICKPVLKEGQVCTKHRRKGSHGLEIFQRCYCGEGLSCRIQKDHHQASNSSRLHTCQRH
Test [10] has as its system Inhibin beta A chain (activin A). Nature of the test: INHBA (activin A) binders on microarrays, primary screen, biochemical, small-molecule microarray, 635 nm fluorescence scan (AID 1107).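 Note: mouse activin A protein probed at 4.33 µg/mL on printed slides; score merges bound-protein fluorescence near 667 nm with spot signal-to-noise.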 The conditions noted are these: small-molecule microarray binding, higher = more signal.

Calls of active or inactive are those of the source.

Sequence of Fibroblast growth factor 10 (Homo sapiens) (O15520 whole entry, looked up): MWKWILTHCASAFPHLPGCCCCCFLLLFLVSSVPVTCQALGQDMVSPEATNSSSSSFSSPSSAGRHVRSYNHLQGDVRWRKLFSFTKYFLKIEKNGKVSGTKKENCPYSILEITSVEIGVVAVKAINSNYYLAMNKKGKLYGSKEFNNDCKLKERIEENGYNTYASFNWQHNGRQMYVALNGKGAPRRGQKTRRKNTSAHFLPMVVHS

Turning to `O=C1OCCC=C[C@H]2OC34C=CCN(CCN5CCOCC5)C(=O)[C@H]3N(CCO)C(=O)[C@@H]4C12` (stereo not given in full), the composite z-score in test [1] is -0.378; in test [2], -0.507; in test [3], -0.771; in test [5] it was 0.217; in test [6], -0.594; in test [7], -0.803. Moreover, the values for the composite z-score in test [8], in [9] and in [10] were -0.0836, 0.794 and 0.612, respectively. The z-score in test [4] is -0.197 (inactive).

For the compound `C=C(C(=O)CC[C@@H](OC(=O)c1cccnc1)c1ccc(CO)o1)C(C)C`, the composite z-score in [1] was 0.392; in [2], -0.174; in [3] it was -0.36; in [5], 1.16; in test [6], 0.803; in [7], 0.152. Besides, the results for the composite z-score in [8], in [9] and in test [10] were 0.933, 0.479 and 1.04, respectively. Further, in test [4], the z-score was 1.38 (inactive).

For the compound `O=C(NCCN1CCOCC1)[C@@H]1c2ccccc2C(=O)N(Cc2cc(F)cc(C(F)(F)F)c2)[C@H]1c1ccc(CO)cc1`, the composite z-score is 1.07 in [1]; -0.469 in test [2]; 0.776 in test [3]; 0.07 in test [5]; -0.202 in test [6]; -0.651 in [7]. The composite z-score is -0.217 in test [8], -1.14 in test [9] and -0.333 in [10]. For the same compound, the z-score in test [4] was 0.284 (inactive).

Take `C=C(C)[C@@H]1CC=C(C(O)C2C=CC3C(=O)N(Cc4ccccc4)C(=O)C3N2n2cnnc2)CC1` (stereo not given in full): the composite z-score is 0.827 in test [1]; 0.546 in test [2]; 1.11 in test [3]; -0.394 in test [5]; -0.724 in test [6]; -0.608 in test [7]. Further, the composite z-score was -0.739 in test [8], -0.665 in test [9] and 1.34 in [10]. Moreover, in test [4], the z-score is -0.925 (inactive).

Regarding `COC(=O)[C@@]1(Cc2ccccc2)[C@H]2c3cc(C(=O)N(C)C)n(Cc4cc(F)c(F)c(F)c4)c3C[C@H]2CN1C(=O)c1ccccc1`, the composite z-score in test [1] was 1.47; in test [2], 0.375; in test [3], 1.22; in test [5], 0.86; in [6], -0.629; in test [7] it was 0.0296. For the same compound, the composite z-score in [8] is 0.521; in test [9] it was -0.818; in [10] it was 0.748. Moreover, the z-score in [4] was -3.26 (inactive).

Turning to `Cc1ccc(N2C(=O)c3ccccc3[C@@H](C(=O)NCC(C)C)[C@@H]2c2ccc(CO)cc2)nc1`, the composite z-score in test [1] was 1.48; in test [2] it was -0.244; in test [3] it was 0.544; in test [5] it was -0.617; in test [6] it was -0.813; in [7] it was -1.26. In addition, the composite z-score in test [8] was -1.19; in test [9], -0.52; in test [10], 0.244. The z-score in [4] is 0.337 (inactive).

For `COCC1C2CC[C@H]3C(OCc4ccc(F)cc4C(F)(F)F)OC[C@]4(C)[C@H]3C2=C(CN4C(=O)OC(C)(C)C)[C@H](C)C1COC` (stereo not given in full), the composite z-score in test [1] was 1.45; in test [2], 1.04; in test [3], 1.23; in [5] it was 0.189; in test [6], 0.366; in test [7], 0.0761. In addition, the composite z-score is 0.45 in test [8], 0.202 in test [9] and 0.939 in test [10]. Besides, the z-score in test [4] is -0.625 (inactive).

As for `CC(C)C(O)C1C=CC2C(=O)N(C)C(=O)C2N1N1CCCCC1` (stereo not given), the composite z-score in [1] came out at 1.61; in test [2] it was 0.184; in test [3], 0.674; in [5], 0.709; in [6], 0.752; in test [7], 0.403. In addition, the composite z-score in test [8] was found to be 0.159; in test [9] it was 0.13; in test [10], 0.976. The z-score in [4] was 1.15 (inactive).

In the case of `CCOC(=O)C1=C[C@@H](C(C)(C)C)N(S(=O)(=O)c2ccc(C)cc2)[C@H]1c1ccc(Cl)c(Cl)c1`, the composite z-score turned out to be 1.1 in test [1]; 0.665 in [2]; 0.827 in [3]; 0.733 in test [5]; 1.3 in [6]; 0.481 in test [7]. Moreover, the composite z-score in [8] amounted to 0.924; in test [9], 0.023; in test [10] it was 0.326. Moreover, the z-score in [4] is 0.425 (inactive).

On to `CN1C(=O)C2C=CC(C(O)C3=C[C@H]4C[C@@H](C3)C4(C)C)N(Nc3ccc([N+](=O)[O-])cc3[N+](=O)[O-])C2C1=O` (stereo not given in full), for which the composite z-score in test [1] is 1.22; in [2], 1.34; in test [3], 1.07; in test [5] it was 0.721; in [6] it was 1.28; in [7], 0.21. The composite z-score is 0.988 in test [8], -0.446 in [9] and 0.844 in test [10]. Moreover, the z-score in [4] was 0.674 (inactive).

As to `CCOC(=O)C=Cc1cccc(OC)c1O`, the composite z-score in test [1] is -0.0095; in [2] it was -0.349; in test [3], 0.165; in test [5] it was -0.96; in [6] it was -0.073; in [7], -1.71. Further, the results for the composite z-score in test [8], in test [9] and in test [10] were -0.631, -1.77 and -0.4, respectively. For the same compound, the z-score in [4] is -1.98 (inactive).

Turning to `CC(=O)NCCCC[C@@H]1NC(=O)[C@@H]2C[C@H](C(=O)NCCCCCC[N+](C)(C)C)[C@H](c3cccc(OCCO)c3)N2C1=O`, the composite z-score is 1.13 in [1]; -0.145 in test [2]; -0.0962 in test [3]; 1.23 in test [5]; 1.27 in test [6]; 0.341 in test [7]. Also, the composite z-score came out at 1.25 in test [8], 1.45 in test [9] and 0.811 in test [10]. In addition, the z-score in [4] was -0.0513 (inactive).

Consider `COC(=O)[C@@]1(Cc2ccc(F)cc2)[C@H]2c3cc(C(=O)N(C)C)n(Cc4ccccn4)c3C[C@H]2CN1C(=O)c1ccccc1`, for which the composite z-score in test [1] stood at 1.19; in test [2] it was 1.37; in [3], 1.14; in test [5] it was 0.214; in test [6], 1.08; in test [7], 0.328. Further, the composite z-score in test [8] was found to be 0.706; in test [9] it was 0.116; in [10], 1.24. In addition, in test [4], the z-score is -2.82 (inactive).

On to `COC(=O)C(CC#Cc1ccc2c(c1)[C@]1(C(=O)N2)[C@H](C(=O)N2CCCCCCC2)[C@H]2C(=O)O[C@H](c3ccccc3)[C@H](c3ccccc3)N2[C@@H]1c1ccccc1OCCO)C(=O)OC`, for which the composite z-score in [1] came out at 2.14; in test [2] it was 3.1; in test [3], 1.75; in test [5], 1.47; in [6], 1.47; in test [7] it was 1.96. Also, the composite z-score was 1.73 in test [8], 2.58 in test [9] and 1.79 in test [10]. Also, the z-score in test [4] was 0.13 (inactive).

With `COCC1=C([C@H](O)CCc2ccccc2)[C@H](CO)[C@@H]2C(=O)N(Cc3ccccc3)C(=O)[C@@H]2C1`, the composite z-score was -0.0333 in test [1]; -0.253 in test [2]; -0.25 in test [3]; 0.438 in test [5]; 0.0321 in test [6]; 0.313 in [7]. Besides, the values for the composite z-score in [8], in [9] and in test [10] were 0.265, 0.391 and 0.554, respectively. In addition, the z-score in test [4] was 0.212 (inactive).

Take `C=C(COC)/C(=C/C[C@H](OC(C)=O)c1ccccc1OCCO)c1cnc2ccccc2c1`: the composite z-score is 0.279 in test [1]; -0.0732 in [2]; -0.0887 in [3]; 1.16 in [5]; 0.521 in [6]; 0.486 in [7]. For the same compound, the values for the composite z-score in test [8], in test [9] and in test [10] were 1.41, 0.743 and 1.85, respectively. Moreover, the z-score in test [4] was 0.11 (inactive).

Regarding `CC(C)NC(=O)[C@@H]1c2ccccc2C(=O)N(C2CCCCC2)[C@H]1c1ccc(CO)cc1`, the composite z-score in [1] turned out to be 0.576; in test [2], 0.678; in [3], 0.919; in test [5], 0.902; in [6] it was 0.889; in [7], 0.101. Besides, the values for the composite z-score in test [8], in [9] and in test [10] were 0.28, -0.161 and 0.445, respectively. In addition, in test [4], the z-score is 0.0672 (inactive).
